ELG1 genotoxic: inducers of genotoxicity in HEK293T ELG1-luciferase cells; HEK293T ELG1-luciferase reporter, luminescence, 16 h; AID 504466; Potency, µM (doses to about 46 µM), actives largely listed as activators; hit rate 1.3% among 330,000; also: nearly all actives have a fitted effect of over 60% in size
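Quantitative HTS format in 1536-well plates. HEK293T ELG1-luciferase reporter cells receive test compound and are incubated 16 hr at 37 °C, 5% CO2; ONE-Glo added, 30 min room temperature, then luminescence read.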
NPC1 prom act: activates the NPC1 promoter | Huh7 NPC1 promoter luciferase reporter, 24 h | Potency, µM (doses to about 9.22 µM), most hits filed as activators | hit rate 2.4% among 320,000; also: nearly all actives have a fitted effect of over 60% in size
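Compounds in DMSO were transferred onto Huh7 NPC1-luciferase reporter cells pre-incubated 2 h; after 24 h at 37 °C, Amplite reagent was dispensed and luminescence recorded 10 min later.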
SMN2 splice enh: SMN2 splice variant enhancement. HEK293 SMN2-luciferase splicing reporter, luminescence, 30-36 h. Potency, µM (titrated, usually from 46.1 µM), usual class: activators. AID 1458. hit rate 2.8% among 210,000; also: nearly all actives have a fitted effect of over 55% in size
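qHTS luciferase splicing reporter: luminescence rises when SMN2 exon 7 is included in transfected HEK293 cells. Compound exposure lasted 30-36 h at 37C, with 4.5 mM final sodium butyrate as control, followed by a ONE-Glo read.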
Rab9 prom act: activators of Rab9 promoter; hit rate 2.8% among 320,000; Potency, µM (titrated, usually from 9.22 µM), usual class: activators; AID 485297; Huh7 Rab9 promoter-luciferase reporter, luminescence, 24 h; also: nearly all actives have a fitted effect of over 60% in size
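Measured in stably transfected Huh7 cells bearing a Rab9 promoter–luciferase construct: 24 h compound treatment at 37 °C, followed by luminescence detection.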
ELG1 repair inh: ELG1-dependent DNA repair inhibition; HEK293T ELG1-luciferase reporter, luminescence, 16 h; DNA damage induced by 5-fluorouridine; Potency, µM (top dose mostly 46.1 µM), hits mostly inhibitors; hit rate 2.3% among 330,000; also: nearly all actives have a fitted effect of over 55% in size
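HEK293T cells expressing luciferase-tagged ELG1 (2,000/well) received 5-Fluorouridine plus compound or DMSO for 16 hr at 37 °C. Luciferase was read by ONE-Glo luminescence after 30 min at room temperature.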
FLuc counter: counter-screen for miR-21 project: firefly luciferase inhibitors or activators; P08659; purified FLuc, Km substrates, luminescence inhibition; Potency, µM (series often up to 57.5 µM), most hits filed as inhibitors; hit rate 6.9% among 360,000; AID 588342; also: nearly all actives have a fitted effect of over 55% in size
Target sequence (P08659 whole entry, looked up): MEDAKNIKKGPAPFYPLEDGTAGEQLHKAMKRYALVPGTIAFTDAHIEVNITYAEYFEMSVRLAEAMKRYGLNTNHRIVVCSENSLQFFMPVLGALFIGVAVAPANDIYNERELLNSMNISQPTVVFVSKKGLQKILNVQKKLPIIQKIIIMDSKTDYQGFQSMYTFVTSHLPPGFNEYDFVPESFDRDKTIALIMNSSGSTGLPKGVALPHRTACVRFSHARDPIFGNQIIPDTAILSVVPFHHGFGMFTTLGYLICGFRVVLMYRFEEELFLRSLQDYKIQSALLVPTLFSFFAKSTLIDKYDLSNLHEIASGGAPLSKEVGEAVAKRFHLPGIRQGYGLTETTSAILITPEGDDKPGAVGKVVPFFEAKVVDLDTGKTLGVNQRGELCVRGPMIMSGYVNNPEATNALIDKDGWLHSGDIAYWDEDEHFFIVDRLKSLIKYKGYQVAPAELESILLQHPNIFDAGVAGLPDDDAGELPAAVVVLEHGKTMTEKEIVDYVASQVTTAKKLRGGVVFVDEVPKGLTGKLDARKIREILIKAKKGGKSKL
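Biochemical qHTS of compounds, final roughly 60 µM downward over six points, against 10 nM purified firefly luciferase using Km concentrations of substrates (10 uM D-luciferin, 10 uM ATP) in Tris acetate pH 7.5 buffer; luminescence output.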
Hits are given with their value; n = inactive; u = inconclusive; x = no result given; [ ] = dose if it differs, or a comment. Hits are enriched below; roughly 9.3% of the tested compounds scored in any of these assays. Calls follow the shape of the dose curve; as a rule, active = well fitted curve in the direction sought with a large enough effect; inconclusive = small, poorly fitted or top-dose-only effect, or another doubt; inactive = no such curve, though single readings can be large; an effect the other way counts as inactive or inconclusive.

SMILES	ELG1 genotoxic	NPC1 prom act	SMN2 splice enh	Rab9 prom act	ELG1 repair inh	FLuc counter
CCc1nn(Cc2ccc(Cl)cc2)c(=O)c2cc3cc(C)ccc3n12	x	x	n	x	x	n
Cc1ccc(-n2ncc3c(NC4CCCC4)ncnc32)cc1	x	x	x	x	x	0.38µM
Cc1cnc(C(=O)OCC(=O)c2c[nH]c3ccccc23)cn1	n	n	x	n	n	n
COc1ccc(/C=C/C(=O)Nc2ccc(N3CCOCC3)cc2)cc1	n	n	n	n	n	n
COc1ccc(OCC(=O)Nc2cccc(-c3nc4ccccc4o3)c2)cc1	u	4.5µM	n	u	u	u
CCN1CCN(C(=O)/C=C/c2c(F)cccc2Cl)CC1	n	n	n	n	n	n
Cc1cc(/C=C2\SC(=S)NC2=O)cc(C)c1O	n	n	x	n	u	8.49µM
C=CCn1c(C)cc(C(=O)CSc2ccc(NC(C)=O)cc2)c1C	u	0.5µM	n	0.32µM	u	17µM
Cc1cccc(/C(N)=N/OC(=O)Cc2cccs2)c1	u	u	n	u	u	13µM
Cc1ccc(C(=O)N2CCCC(N3CCN(c4ccccc4C)CC3)C2)c(=O)[nH]1 (configuration not stated)	n	n	x	n	n	n
O=C(COC(=O)C12CC3CC(CC(C3)C1)C2)Nc1ccccc1F	n	n	n	n	u	11µM
CCS(=O)(=O)Nc1cccc(-c2nc3cccnc3s2)c1C	u	n	n	n	u	u
CCCCNC(=O)c1cc(Sc2ccc(OCC)cc2)nc2ccccc12	x	x	x	x	x	n
Cc1cc(NC(=O)COC(=O)C2CC2)ccc1Br	n	n	x	n	n	8.5µM
COc1ccc(-c2cc3ccc(OCC(C)=O)cc3oc2=O)cc1	u	1.3µM	x	1µM	u	1.9µM
C=CCc1cccc(/C=N/NC(=O)c2ccccc2OC)c1O	u	n	n	n	u	13µM
CCOc1ccc2nc(SCC(=O)Nc3cccc(S(=O)(=O)NC4=NCCCCC4)c3)[nH]c2c1	n	n	n	n	u	21µM
Cc1cc(NC(=O)CS(=O)(=O)c2cn(Cc3cccc(F)c3)c3ccccc23)no1	n	n	n	n	21µM	n
COc1cc2oc(=O)cc(-c3cccc(-c4cccc(C)c4)c3)c2c(OC)c1OC	n	x	x	x	21µM	x
O=C(O)CCSc1ncnc2sc(-c3ccccc3)cc12	n	n	x	n	n	21µM
COc1ccc(CNC(=O)CN2C(=O)CSc3ccc(S(=O)(=O)N(C)C)cc32)cc1	x	x	x	x	x	n
CC(=O)Oc1ccc(C(=O)Nc2cccc(C(=O)NC(C)(C)C)c2)cc1	n	n	n	n	n	19µM
CCOc1ccc(Nc2nc(N)nc(CCl)n2)cc1	n	n	x	n	u	3.01µM
O=C(CN1C(=O)COc2ccc(S(=O)(=O)N3CCOCC3)cc21)NCc1ccccn1	n	n	x	n	n	n
COc1ccc(C2=Nc3ccc(F)cc3NC(c3cccc(C(F)(F)F)c3)=N2)cc1	x	x	n	x	x	n
SMILES	ELG1 genotoxic	NPC1 prom act	SMN2 splice enh	Rab9 prom act	ELG1 repair inh	FLuc counter
O=C(Nc1cccc(C(=O)N2CCOCC2)c1)c1ccccc1Cl	n	n	x	n	n	n
O=c1[nH]c2ccccc2nc1-c1ccc(Cl)cc1	u	u	x	2.8µM	u	u
O=C(Nc1nccs1)c1cc(-c2ccncc2)nc2ccccc12	n	n	n	n	n	n
COc1cccc(CC2CC(=O)N(c3ccc4c(C)cc(=O)oc4c3)C2=O)c1 (configuration not stated)	n	n	n	n	n	n
CCOC(=O)CNC(=O)CSc1nnc(NC(=O)c2ccc(C)cc2)s1	u	1.8µM	5µM	0.56µM	u	0.6µM
COc1ccc(OC)c(CN2CCN(C(=O)c3cc(S(=O)(=O)Nc4ccccc4OC)ccc3C)CC2)c1	n	n	x	n	23.1µM	n
Cc1ccc(CN2CCSc3ccc(C(=O)Nc4ccc(Cl)cc4)cc32)cc1	x	x	11µM	x	x	u
CC(C)(C)n1ncc2c(=O)n(Cc3c(F)ccc(Cl)c3Cl)cnc21	x	x	x	x	x	13µM
CC(C)CNS(=O)(=O)c1cc(C(=O)O)c(Cl)cc1Cl	n	n	x	n	u	n
C[C@H](NC(=O)c1nc[nH]c1C(=O)NCc1ccc(CNC(=O)OC(C)(C)C)cc1)C(=O)OC(C)(C)C	n	n	x	n	8.2µM	n
CNC(=O)N(O)C1N(NC(=O)Nc2cccc3ccccc23)C(=S)SC1(C)C (configuration not stated)	n	n	7.1µM	n	n	n
O=C(O)c1ccccc1NC(=O)c1cc2ccccc2oc1=O	u	3.55µM	x	2.82µM	u	7.57µM
O=C(Cc1nc2ccccc2s1)c1ccc(O)cc1O	u	3.2µM	u	3.2µM	u	u
CC1(C)Cc2c(c(N3CCOCC3)nc3snc(N)c23)CO1	n	n	u	n	n	n
CCN1CCCC1CNC(=O)CCc1nnc(CCC2CCCCC2)o1 (configuration not stated)	n	n	n	n	n	n
CC(C)C(NS(=O)(=O)c1cccs1)C(=O)NCCCN1CCCCCC1 (configuration not stated)	n	n	x	n	n	n
CCOC(=O)c1ccc(COC(=O)c2ccc3c(c2)-c2ccccc2C3=O)cc1	n	n	n	n	n	n
Cc1ccc2nc(-c3cccc(N)c3)[nH]c2c1	u	0.79µM	2.2µM	1.6µM	u	0.95µM
Cn1cc(CNC(=O)c2cnn3c2NC(=C2CC2)C=C3C(F)F)cn1	x	x	x	x	x	n
COC(=O)CCN(c1ccccc1)S(=O)(=O)c1cc(-c2cc(C)no2)ccc1OC	n	n	x	n	n	n
O=C(O)CN1C(=O)/C(=C/c2ccc(N3CCCCC3)o2)SC1=S	n	n	x	n	n	11µM
COC(=O)[C@H](Cc1ccccc1)NC(=O)c1ccc2ccccc2n1	n	n	x	n	u	6.7µM
CC(C)CC(=O)NNC(=S)Nc1ccc(S(N)(=O)=O)cc1	n	n	n	n	n	n
COCCn1c(C)cc(O)c(C(c2ccccc2)N2CCN(C)CC2)c1=O (configuration not stated)	x	x	x	x	x	n
Cc1cc(Cl)c(S(=O)(=O)N2CCN(c3ccc(F)cc3)CC2)cc1OCC(N)=O	n	n	n	n	u	n
O=[N+]([O-])c1ccc(/C=C/c2ccc3cccc(O)c3n2)cc1	u	u	x	u	u	2.39µM
